# From PubChem BioAssay (NCI)
# Compounds without any hit were thinned out: in the full panel of roughly 83,000, 20% have a hit.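 Single-concentration screen, 48 h exposure, 96-well plates. Endpoint: percent growth. Below 10 = active.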 Values without a mark were called inactive. Activity calls are given as the source filed them.
# Experiments:
# Experiment in all cases: NCI-60 one-dose screen, 48 h (100 = growth as untreated, 0 = no growth, -100 = all killed)
# Conditions in all cases: 10 µM unless noted
# NCI-H23 lung = test system: NCI-H23 lung
# NCI-H226 lung = test system: NCI-H226 lung
# NCI-H322M lung = test system: NCI-H322M lung
# HOP-62 NSCLC = test system: HOP-62 NSCLC
# NCI-H460 lung = test system: NCI-H460 lung
# HOP-92 NSCLC = test system: HOP-92 NSCLC
# NCI-H522 lung = test system: NCI-H522 lung
# 786-0 renal = test system: 786-0 renal
# COLO 205 colon = test system: COLO 205 colon
# A549/ATCC NSCLC = test system: A549/ATCC NSCLC
Structure (SMILES),growth (NCI-H23 lung),growth (NCI-H226 lung),growth (NCI-H322M lung),growth (HOP-62 NSCLC),growth (NCI-H460 lung),growth (HOP-92 NSCLC),growth (NCI-H522 lung),growth (786-0 renal),growth (COLO 205 colon),growth (A549/ATCC NSCLC)
CCCC(=O)NC(c1cccnc1)c1cc(C(C)=O)c2cccnc2c1O (stereo unspecified),48.6%,25%,26.9%,26.2%,12.1%,43.3%,18.6%,32.2%,15.6%,–
CCC(=O)Nc1ccc(-c2nc(-c3cccc(O)c3)c(-c3ccnc(Br)c3)[nH]2)cc1,86%,74.2%,73.9%,75%,20.9%,57.5%,57.8%,46.8%,–,–
CCC(C)[C@H]1OC(=O)[C@H](C(C)C)N(C)C(=O)[C@@H](C(C)C)OC(=O)[C@H](C(C)C)N(C)C(=O)[C@@H](C(C)CC)OC(=O)[C@H](C(C)C)N(C)C1=O (stereo partly specified),8.83% (active),19.2%,8.61% (active),8.79% (active),9.08% (active),-19.8% (active),-2.93% (active),10.4%,-91.8% (active),–
COc1ccc(S(=O)(=O)NCCCNc2nccc(-n3cnc4ccccc43)n2)cc1,91.9%,73.2%,104%,94.9%,97.3%,75.8%,81.1%,95.9%,108%,–
COc1cc(C(=O)c2cc(C(C)=O)c3c4ccccc4ccn23)cc(OC)c1OC,64.4%,66.8%,74.8%,56%,45.1%,26.8%,52%,70.1%,38.6%,–
CS(=O)(=O)c1ccc2c(c1)c1c(n2C(=O)c2ccc(Cl)cc2)CCCC1,45%,60.9%,43.8%,43.1%,12.3%,35%,-44.2% (active),43.6%,-1.12% (active),–
CN(C)C(=O)c1ccccc1-n1cnc2ccccc2c1=O,99.3%,102%,98.5%,112%,101%,117%,101%,101%,109%,99.2%
CCCCCCCCNC(=O)c1ccc(Cn2c(CCCC)nc3c(N)nc4ccccc4c32)cc1,38.8%,87.7%,85.3%,75.5%,3.61% (active),26.2%,-50.4% (active),-78.3% (active),-8.18% (active),–
O=S(=O)(Nc1ccc(I)c(Cl)c1)c1ccc(-c2cnc(C3CC3)o2)cc1,33.8%,41.9%,46%,29%,12.6%,49%,24.7%,41.7%,12%,–
O=C1c2c(c3c4cccnc4[nH]c3c3ccc4ccccc4c23)C(=O)N1CCN1CCNCC1,81.6%,89.4%,88%,63.6%,32.6%,85.3%,81.8%,52.7%,81.9%,–
Cn1cc(-c2nn3c(=O)cc(-c4ccccc4)nc3s2)c2cc(F)ccc21,59.7%,46.4%,65.6%,45%,15.5%,-3.43% (active),–,82.5%,44.8%,36.7%
COc1ccc(N)cc1C(=O)Nc1cccc(-c2cc(=O)c3c(OC)c(OC)c(OC)cc3o2)c1,63.7%,61.7%,72.5%,69.6%,61.5%,8.78% (active),–,53.8%,84.7%,69.3%
C[C@@H]1C[C@H]2C(=O)OCC(NC(=O)[C@H](Cc3cc(F)cc(F)c3)NC(=O)Nc3ccc(Cl)cc3F)C(=O)N3CCC[C@H]3C(=O)N3CCCC[C@H]3C(=O)N[C@@H](C)C(=O)N2C1 (stereo partly specified),37.9%,-4.62% (active),48.3%,39.1%,14.8%,9.65% (active),–,33.6%,–,25.1%
NC(=O)c1c(NC(=O)c2cccc(OC(F)(F)F)c2)sc2c1CCC(=O)C2,25.8%,80.1%,110%,102%,96.6%,71.6%,–,89.4%,85.7%,74.7%
CN1CCN(c2ccc3c(C(N)=O)c(NC(=O)c4ccc(C(C)(C)C)cc4)sc3c2)CC1,79.7%,104%,94.7%,86.6%,53.8%,79%,–,71.2%,70.1%,76.2%
N#Cc1c(-c2cccs2)cc(-c2cnccn2)nc1SCC(=O)NNC(=S)Nc1ccc(F)cc1,108%,117%,97.3%,106%,105%,112%,–,99.3%,112%,–
O=C1c2cc(Br)ccc2-n2c1nc1cc(Br)ccc1c2=O,58.6%,78.3%,88.7%,82.3%,85.4%,134%,–,88.5%,85.7%,67.1%
Cc1occc1-c1nc2s/c(=C\c3cn(-c4ccccc4)nc3-c3ccccc3)c(=O)n2n1,88.5%,97.4%,107%,118%,103%,67.8%,–,101%,118%,95.7%
CCCC(=O)NC(c1cccnc1)c1ccc2c(C)ccnc2c1O (stereo unspecified),37.8%,17.2%,27.2%,23.4%,6.08% (active),47.2%,–,26%,9.55% (active),16%
COc1cc2oc(-c3cccc(NC(=O)c4cc(NC(=O)[C@H](C)N)ccc4Cl)c3)cc(=O)c2c(OC)c1OC,91.5%,86%,104%,105%,99.8%,17.2%,–,91.7%,101%,96.3%
CN1C(=O)/C(=C/C=C/c2ccco2)SC1=S,75.7%,70.1%,88.8%,93.8%,99.1%,98.9%,–,84.9%,94.3%,72%
NC(=S)N/N=C(/C=C/c1cn(-c2ccccc2)nc1-c1ccc(Cl)cc1)c1cc2ccccc2oc1=O,46.5%,62.2%,60%,43%,18.3%,70.2%,–,58.1%,38.1%,41.4%
O=c1[nH]c2cc(Cl)ccc2n1C1CCN(c2ccc3nnc(Cl)n3n2)CC1,91%,87.4%,87.7%,95.4%,100%,103%,–,97.3%,107%,88.3%
Fc1ccc(-c2cc3nc(C(Cl)Cl)nc(-c4cccs4)n3n2)cc1,35.2%,95%,-9.31% (active),5.82% (active),-32.8% (active),-6.12% (active),–,58.2%,-23.1% (active),-14.2% (active)
C=C(C)[C@@H]1CC[C@]2(C(=O)ON)CC[C@]3(C)[C@H](CC[C@@H]4[C@@]5(C)C/C(=C/c6ccc(Br)cc6)C(=O)C(C)(C)[C@@H]5CC[C@]43C)[C@@H]12,78.4%,72.6%,85.1%,85.9%,71%,73.6%,–,84.8%,–,54.8%
O=c1oc2ccc(-c3ccc(F)cc3F)cc2c(=O)n1-c1ccc(F)c(F)c1,2.21% (active),6.65% (active),6.5% (active),17.6%,2.7% (active),-21.4% (active),–,10.2%,83.2%,7.96% (active)
Cc1ccccc1NC1CC(=O)N(c2ccc(Cl)cc2Cl)C1=O (stereo unspecified),102%,108%,99%,103%,104%,78%,–,94.2%,120%,99.8%
COC[C@@]1(C)CC[C@]2(C)CC[C@]3(C)C(=CC[C@@H]4[C@@]5(C)CCCNC(C)(C)[C@@H]5CC[C@]43C)C2C1 (stereo partly specified),75.4%,81.3%,89.4%,83.9%,29.8%,73%,–,59.1%,22%,–
CCOC(=O)C1=C(C)Nc2nc3ccccc3n2C1c1cccc(Br)c1 (stereo unspecified),86.7%,102%,97.6%,74.3%,89.2%,–,37.1%,93.5%,–,80.7%
